Our source for the PBM binding z-score values is the supplement of paper PMC6555819.

For one experiment, the system named is RARa homodimer (NR concentration 270 nM). The experiment can be described thus: PBM binding z-score (relative to random genomic background probes); higher = stronger binding; sequences stand for … in GC…GCGATTGACAGCGTAGAATGAAGG
A digest of the protocol: (§1)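 Antibodies against each partner of ligand-free nuclear receptor dimers (one per run) detected binding on custom Agilent 4×180K protein-binding microarrays after 1 h incubation. The double-stranded probes had 34-nt variable regions carrying direct-repeat seeds, single-nucleotide variants, half-site ablations and random human genomic background sequences. Binding z-scores, from regression-normalized fluorescence, use the random background probes as reference.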
Consider CCTACTGGGCCAACGTCATTGATCAGTCAAAGCA, for which the PBM binding z-score is -0.369.

As for CCGACTCGGGCAGAAAGGTTACCATACCATCCGG, the PBM binding z-score was -0.25.

Sequence CCTTCTGGGCCACGAAAGGTCATTGATTCAGTGA came in with a PBM binding z-score of 2.53.

For ACTAGCAGGCCGAGGGTCACTCAAGATTAGTCCG, the PBM binding z-score was -0.0933.

CCTATTAGTTGACCATAAGGGCAACCGAAGCTCG came in with a PBM binding z-score of 1.39.

ACTATTAGTTGACTTACGGCAACCGATACGACGC yielded a PBM binding z-score of 0.942.

For the sequence CCGGCTAGGTCAATGGTCAGCTAAAGCAGCTCGC, the PBM binding z-score was determined as 0.248.

TCTAGCAGGCCAGAGGGTCGCTCAAGAGGTACGG gave a PBM binding z-score of -1.48.

The sequence ACTTCCGGGTCAACGAGGTTATAGCACGCGTATA displayed a PBM binding z-score of 0.82.

CCGACTGAGGCATAAGGTTACCATAAGCCAGCCC showed a PBM binding z-score of 0.101.

With GGAACGAGGGCAAGTTGACAGCAGAGTTTGATGG, the PBM binding z-score was -0.316.

In turn, CCAGACTGGTGAGAAGGTAACTCAGCCTCGATTA showed a PBM binding z-score of -0.0331.

The sequence CGTCCAAGGTCAGAGAGGTCAGTGGATGCCGAGT showed a PBM binding z-score of 0.8.

In the case of TCGGACAGGTGAAGGTAACTCAGGTACGCAGTCG, the PBM binding z-score was 0.257.

In turn, GCTATTAGTTGAAAGGGCAACCGAATGATTCTCG yielded a PBM binding z-score of 0.652.

For the sequence ACAGACAGGTGATGAAGGTGACTCAGGCTATCAT, the PBM binding z-score was 0.471.

ACTATTAGTTGAGACGATGGCAACCGATAGGTTG registered a PBM binding z-score of 0.657.

For the sequence ACACCAAGGTGATCGTGAGGTCGTTGATACTAAC, the PBM binding z-score came to 0.0851.

TGAATGAGGTTATAAAATCAGGGAACGTTGCAAA came in with a PBM binding z-score of -0.0179.

Turning to TATACAGGGTCAAAAGCCAGAGTACGAATGTCGA, the PBM binding z-score worked out at 0.877.

For ACTTACGGGTCACCGAGGTTATAGCACGCGTATA, the PBM binding z-score amounted to 1.56.

TCTGGTAGGTCAGTTGGTCAGCTAACGAGCTGCC registered a PBM binding z-score of 0.532.

Sequence AATACAGCGTCATCGTAGGCCAGAGTACGCACAG registered a PBM binding z-score of -0.571.

Turning to CGTCAAAGTTCAACTCAGGTAACGTAAAGCACGC, the PBM binding z-score worked out at 1.92.

Turning to ATATGTAGGTTAAGGGTGATTCAGGTTGGTTCGC, the PBM binding z-score came to 1.64.

CCAGACAGGTGAAAGATAACTCAGTCTGGTACGC showed a PBM binding z-score of 0.87.

TCTAGTTGATCAAAGGTCACACACTCGAAATGCG: the PBM binding z-score was found to be 3.64.

Sequence TCTCGGAGGACAGGAAGGTCAGAGCTTTCCAGAG registered a PBM binding z-score of 0.192.

In turn, CTCTAAAGGTCGGTTGAGGTGAGTATACGGATAA gave a PBM binding z-score of -0.146.

CGTCCAAGGTCAGAGAGGTTAGTGAATGCCGAGT yielded a PBM binding z-score of 0.223.

Regarding CCGACTGCGGCAAGGTTACCATAACGCACAGCCA, the PBM binding z-score is 0.0538.

In turn, CCTAGCAGGACAATCTGGGTCACTCAAGGCTTGA showed a PBM binding z-score of -0.343.

On to AGGCAAAGTTCACTAGGTAACGTAAGATTCAGCT, for which the PBM binding z-score is 1.73.

The sequence CTCGAAAGGACGGTTGAGGTGAGTATACGGATAA yielded a PBM binding z-score of -0.448.

CGAACGAGGGCATGAGTCGATAGCAAATGCCGAT gave a PBM binding z-score of -0.456.

As to CCTACTTGGCCAAAAAGGTCATTGATGCCGATAA, the PBM binding z-score amounted to 3.1.

For CCTACTGGGCCATCAGGTCATTAATATCAACGTT, the PBM binding z-score worked out at 0.585.

With TCTAGTTGGTCAGGGAGGTCACACACGACGGGTA, the PBM binding z-score was determined as 1.51.

For the sequence GCTAGCAGGCCAATTGGGTCACTCAATGACGGGC, the PBM binding z-score was -0.664.

A further experiment concerns RARb:RXRa (NR concentration 270 nM, RXRa partner concentration 90 nM). The experiment is described as above. A digest of the protocol:
as §1
Regarding CCTACTGGGCCAACGTCATTGATCAGTCAAAGCA, the PBM binding z-score was -0.00134.

Sequence CCGACTCGGGCAGAAAGGTTACCATACCATCCGG registered a PBM binding z-score of 1.74.

Sequence CCTTCTGGGCCACGAAAGGTCATTGATTCAGTGA displayed a PBM binding z-score of 4.21.

In turn, ACTAGCAGGCCGAGGGTCACTCAAGATTAGTCCG had a PBM binding z-score of 2.43.

With CCTATTAGTTGACCATAAGGGCAACCGAAGCTCG, the PBM binding z-score is 1.7.

Turning to ACTATTAGTTGACTTACGGCAACCGATACGACGC, the PBM binding z-score worked out at 0.199.

As to CCGGCTAGGTCAATGGTCAGCTAAAGCAGCTCGC, the PBM binding z-score was found to be 3.8.

For the sequence TCTAGCAGGCCAGAGGGTCGCTCAAGAGGTACGG, the PBM binding z-score was determined as 0.463.

As to ACTTCCGGGTCAACGAGGTTATAGCACGCGTATA, the PBM binding z-score came out at 3.97.

On to CCGACTGAGGCATAAGGTTACCATAAGCCAGCCC, for which the PBM binding z-score amounted to 0.876.

GGAACGAGGGCAAGTTGACAGCAGAGTTTGATGG: the PBM binding z-score stood at 2.51.

Consider CCAGACTGGTGAGAAGGTAACTCAGCCTCGATTA, for which the PBM binding z-score is -0.455.

In turn, CGTCCAAGGTCAGAGAGGTCAGTGGATGCCGAGT registered a PBM binding z-score of 5.38.

TCGGACAGGTGAAGGTAACTCAGGTACGCAGTCG: the PBM binding z-score came out at 1.45.

GCTATTAGTTGAAAGGGCAACCGAATGATTCTCG gave a PBM binding z-score of 2.

On to ACAGACAGGTGATGAAGGTGACTCAGGCTATCAT, for which the PBM binding z-score was 0.728.

ACTATTAGTTGAGACGATGGCAACCGATAGGTTG returned a PBM binding z-score of -0.199.

Regarding ACACCAAGGTGATCGTGAGGTCGTTGATACTAAC, the PBM binding z-score amounted to 1.47.

The sequence TGAATGAGGTTATAAAATCAGGGAACGTTGCAAA returned a PBM binding z-score of 0.918.

Sequence TATACAGGGTCAAAAGCCAGAGTACGAATGTCGA showed a PBM binding z-score of 3.73.

The sequence ACTTACGGGTCACCGAGGTTATAGCACGCGTATA registered a PBM binding z-score of 4.67.

TCTGGTAGGTCAGTTGGTCAGCTAACGAGCTGCC returned a PBM binding z-score of 3.62.

In turn, AATACAGCGTCATCGTAGGCCAGAGTACGCACAG came in with a PBM binding z-score of -0.182.

Consider CGTCAAAGTTCAACTCAGGTAACGTAAAGCACGC, for which the PBM binding z-score amounted to 5.15.

The sequence ATATGTAGGTTAAGGGTGATTCAGGTTGGTTCGC gave a PBM binding z-score of 1.54.

CCAGACAGGTGAAAGATAACTCAGTCTGGTACGC displayed a PBM binding z-score of 0.534.

In turn, TCTAGTTGATCAAAGGTCACACACTCGAAATGCG registered a PBM binding z-score of 4.85.

TCTCGGAGGACAGGAAGGTCAGAGCTTTCCAGAG showed a PBM binding z-score of 2.76.

For the sequence CTCTAAAGGTCGGTTGAGGTGAGTATACGGATAA, the PBM binding z-score was found to be 3.31.

The sequence CGTCCAAGGTCAGAGAGGTTAGTGAATGCCGAGT showed a PBM binding z-score of 4.7.

As for CCGACTGCGGCAAGGTTACCATAACGCACAGCCA, the PBM binding z-score was 0.845.

The sequence CCTAGCAGGACAATCTGGGTCACTCAAGGCTTGA came in with a PBM binding z-score of 1.42.

Take AGGCAAAGTTCACTAGGTAACGTAAGATTCAGCT: the PBM binding z-score was determined as 4.61.

As for CTCGAAAGGACGGTTGAGGTGAGTATACGGATAA, the PBM binding z-score came out at 0.634.

CGAACGAGGGCATGAGTCGATAGCAAATGCCGAT: the PBM binding z-score stood at 1.81.

In turn, CCTACTTGGCCAAAAAGGTCATTGATGCCGATAA yielded a PBM binding z-score of 3.99.

CCTACTGGGCCATCAGGTCATTAATATCAACGTT: the PBM binding z-score is 1.94.

The sequence TCTAGTTGGTCAGGGAGGTCACACACGACGGGTA gave a PBM binding z-score of 3.63.

Sequence GCTAGCAGGCCAATTGGGTCACTCAATGACGGGC displayed a PBM binding z-score of 1.54.
